# Source: PubChem (National Center for Advancing Translational Sciences (NCATS))
# Most compounds without a hit are left out; they make up all but 19% or so of the library.
# HT1080 IDH1KD tx – qHTS for induction of synthetic lethality in tumor cells producing 2HG: qHTS for the HT-1080-IDH1KD cell line; HT-1080 IDH1 knockdown viability, ATP luminescence, 48 h; Potency, µM (top dose mostly 46.1 µM), for inactives: top-dose activity, negative = toxicity, actives largely listed as cytotoxic; 2% of 360,000 active;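 note: potency is the fitted concentration of half-maximal effect; 0% = DMSO wells and -100% = cell-free medium wells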
#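 HT-1080-IDH1KD cells (IDH1 knocked down), 750/well in RPMI with 5% FBS, treated with compound 48 h at 37 degrees C. Viability by CellTiter-Glo luminescence, normalised to DMSO and no-cell wells; concentration-response curves classed.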
# ELG1 repair inh – qHTS screen for small molecules that inhibit ELG1-dependent DNA repair in human embryonic kidney (HEK293T) cells expressing luciferase-tagged ELG1. HEK293T ELG1-luciferase reporter, luminescence, 16 h; DNA damage induced by 5-fluorouridine. Potency, µM (top dose mostly 46.1 µM), for inactives: top-dose activity change, negative = inhibition, hits mostly inhibitors. 2.3% of 330,000 active; note: potency is the fitted concentration of half-maximal effect; nearly all actives have a fitted effect of over 55% in size
#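 Overnight (16 hr) co-exposure of 2,000 cells/well to 5-fluorouridine and compound at 37 °C preceded detection. Luciferase was quantified via ONE-Glo luminescence; loss of signal denotes inhibition.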
# IL1B secr inh – qHTS for Inhibitors of Inflammasome Signaling: IL-1-beta AlphaLISA Primary Screen. THP-1 LPS/ATP IL-1B secretion, AlphaLISA, 16 h; hits give low values. AID 743279, 2014. 4.7% of 360,000 active. activity change, % at 57.5 µM; in the data active = activity change below about -50%; inconclusive = mostly about -30% to -49%
#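 THP-1 cells pretreated 1 hr with compounds (up to 57.5 uM final), then stimulated with LPS (250 ng/mL final) plus ATP (1.25 mM final); secreted IL-1B measured by AlphaLISA after 16 hr, decreased signal indicating inhibition.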
# HT1080-NT tox – qHTS for induction of synthetic lethality in tumor cells producing 2HG: qHTS for the HT-1080-NT fibrosarcoma cell line; HT-1080-NT fibrosarcoma viability, CellTiter-Glo ATP luminescence, 48 h; Potency, µM (highest dose often 46.1 µM), inactives show at the highest dose activity, negative = less viability, most hits filed as cytotoxic; 1.6% of 360,000 active; AID 686970, 2013;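 note: NT is the 2HG producing partner of a matched IDH1 knockdown line; potency is the fitted concentration of half-maximal effect; 0% = DMSO-treated cells and -100% = media-only wells without cells; nearly all actives have a fitted effect of over 55% in size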
#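 Luminescent CellTiter-Glo readout after 48 hours of compound exposure at 37 degrees C defined viability of HT-1080-NT cells. Activity was normalized to DMSO wells and cell-free media wells; concentration-response curves were fitted and assigned curve classes.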
# TDP1 cell CPT – qHTS for Inhibitors of human tyrosyl-DNA phosphodiesterase 1 (TDP1): qHTS in cells in presence of CPT. Potency, µM (doses to about 46.2 µM), without a hit: top-dose activity change, negative = growth inhibition, hits mostly inhibitors. chicken DT40 Tdp1-/-;hTDP1 cells + 20 nM CPT, ATP luminescence, 48 h. 12% of 420,000 active; note: potency is the fitted concentration of half-maximal effect; nearly all actives have a fitted effect of over 55% in size
#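 Chicken DT40 Tdp1-/- cells complemented with human TDP1, 400 cells/well, exposed to compounds plus 20 nM camptothecin for at least 48 h at 37 C; viability read as ATP content by CellTiter-Glo luminescence.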
# DT40 TDP1 no CPT – qHTS for Inhibitors of human tyrosyl-DNA phosphodiesterase 1 (TDP1): qHTS in cells in absence of CPT | DT40 Tdp1-/- hTDP1 cells, no CPT, ATP luminescence, 48 h | Potency, µM (series often up to 46.2 µM), inactives show at the top dose activity change, negative = growth inhibition, actives largely listed as inhibitors | 15% of 420,000 active | AID 686978, 2013; note: potency is the fitted concentration of half-maximal effect; nearly all actives have a fitted effect of over 55% in size
#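 Compound effects on proliferation are scored in DT40 Tdp1-/-;hTDP1 cells in the absence of CPT. ATP levels (CellTiter-Glo luminescence) are recorded after a ≥48 hr, 37 °C incubation.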
# Active calls of the source: *; ? = inconclusive; / = no result shown; ! = not active in a repeat; [ ] = dose if it differs, or a comment. Unless noted, calls come from the whole dose curve; as a rule, active = well fitted curve in the direction sought with a large enough effect; inconclusive = small, poorly fitted or top-dose-only effect, or another doubt; inactive = no such curve, though single readings can be large; an effect the other way counts as inactive or inconclusive. Unless noted, % is set by controls: 0 for no effect and ±100 for the full control effect.
SMILES,HT1080 IDH1KD tx,ELG1 repair inh,IL1B secr inh,HT1080-NT tox,TDP1 cell CPT,DT40 TDP1 no CPT
CCCCN1C(=O)c2[nH]nc(-c3ccccc3O)c2C1c1ccc(OCc2ccccc2)cc1 (stereo not given),/,/,/,/,18µM*,?
Cc1ccc(C(=O)/C=C/C(=O)O)cc1,?,1%,-6,?,?,26µM*
CC(=O)N1CCN(c2ccc([N+](=O)[O-])cc2)CC1,4%,-5%,16,-1%,9%,-21%
O=C(CN1C(=O)NC2(CCCCC2)C1=O)N1CCN(S(=O)(=O)c2ccc(F)c(F)c2F)CC1,-8%,-1%,2,-1%,?,?
COc1cc([C@@H]2c3cc4c(cc3C(OC3OC5COC(C)OC5C(O)C3O)C3COC(=O)[C@@H]32)OCO4)cc(OC)c1O (stereo not given in full),/,/,/,/,0.19µM*,0.21µM*
Cc1ccsc1C(=O)N1CCC1(C)C(=O)NS(=O)(=O)c1ccc(Br)cc1 (stereo not given),6%,/,17,10%,6%,-2%
CCOc1ccc(NC(=S)N2CCC(C(=O)c3ccc(F)cc3)CC2)cc1,1%,/,?,3%,?,?
CCNC(=O)N1CCN(CCCC(c2ccc(F)cc2)c2ccc(F)cc2)CC1,?,-6%,-12,16µM*,21µM*,18µM*
COc1ccc(-c2c(-c3cc(OC)cc(OC)c3)n(C)c3ccc(-c4ccc(OC)c(F)c4)cc23)cc1,-2%,?,17,1%,-23%,?
O=C(N/N=C(\c1ccccc1)c1ccccn1)c1cccc([N+](=O)[O-])c1,?,?,24,?,1.2µM*,1µM*
CCC(CO)Nc1ncnc2c1cnn2-c1ccc(Cl)cc1 (stereo not given),-2%,?,-5,-6%,0%,-20%
COc1ccc(NC(=O)/C=C/c2ccc(S(=O)(=O)N3CCOCC3)cc2)cc1,1%,18%,-9,9%,-2%,0%
Cn1c(=O)[nH]c(=O)c2c1nc(Br)n2CCC(=O)c1ccccc1,12%,-21%,13,5%,?,16µM*
CCn1c(=O)c(C(=O)NCc2ccccc2)c(O)c2ccccc21,-20%,-2%,0,-5%,-20%,?
O=C(NC1=C(Nc2ccc(Cl)cc2)C(=O)c2ccccc2C1=O)c1ccccc1,-17%,?,?,?,23µM*,16µM*
O=S(=O)(c1ccccc1)N1CCN(C(c2ccccc2)c2ccc(OC(F)(F)F)cc2)CC1 (stereo not given),-4%,-3%,4,-7%,?,?
CCN(CC1CCCN(CCc2cccc(F)c2)C1)C(=O)c1cc(C)oc1C (stereo not given),-1%,6%,?,-2%,?,?
CCOC(=O)Nc1sc2nc(C)cc(C)c2c1-n1cccc1,-29%,?,-11,-26%,23µM*,9.2µM*
COC(=O)c1ccc(NCc2cc(O)ccc2O)cc1O,?,/,-104*,?,5.2µM*,3.3µM*
COc1ccc(/C=C2\C(=O)ON=C2c2ccccc2)cc1,-13%,?,?,-2%,?,21µM*
O=C(c1csc2ccccc12)N1CCCCCC1,-14%,-16%,3,2%[9.24 µM],21µM*,18µM*
C=CCSC1=N/C(=C\c2sccc2C)C(=O)S1,5%,-2%,-21,-1%,1%,0%
CN(C)S(=O)(=O)c1cccc(C(=O)Nc2ccc(N3CCOCC3)cc2)c1,-19%,19%,24,-6%,-25%,-16%
O=C(N/N=C/c1ccccn1)c1ccncc1,-7%,?,-2,-2%,2%,11%
COc1ccc(/C=C2/CSC/C(=C/c3ccc(OC)c(OC)c3)C2=O)cc1OC,5.8µM*,/,-117*,5.8µM*,4.1µM*,2.9µM*
SMILES,HT1080 IDH1KD tx,ELG1 repair inh,IL1B secr inh,HT1080-NT tox,TDP1 cell CPT,DT40 TDP1 no CPT
O=C(NCC(c1ccc2c(c1)OCO2)N1CCN(c2ccccc2)CC1)c1ccccc1 (stereo not given),/,/,/,/,13µM*,10µM*
CCCCCNC1=CC(=O)CC(c2ccccc2)C1 (stereo not given),-11%[9.24 µM],-29%,-3,?,?,18µM*
CCOC(=O)C1(C)CCCN(C(=O)c2cccc3ccccc23)C1 (stereo not given),1%,/,0,15%,-20%,-25%
ON=C(c1ccccc1)c1ccc2c3c(cccc13)CC2,-14%,/,32,-11%,?,18µM*
CCC1CCc2nc3sc(C(=O)Nc4ccc(F)cc4F)c(N)c3cc2C1 (stereo not given),/,/,/,/,8.2µM*,?
CCc1nc(N)nc(N)c1-c1ccc(Cl)c(N=[N+]=[N-])c1,2.9µM*,/,-3,?,5.2µM*,1.8µM*
COc1ccc(C(=O)Cn2nnc(-c3ccccc3NC(=O)c3ccco3)n2)cc1,1%,?,-11,8%,?,8.2µM*
Cc1ccc(Cc2c(-c3ccc(Cl)cc3)nc3cc(C)ccn23)cc1,8%,/,-6,5%,?,18µM*
COc1cc(OC)cc(-c2c(-c3cccs3)c3cc(-c4ccc(OCc5ccccc5)cc4)ccc3n2C)c1,0%,?,27,0%,-17%,-28%
CCOc1ccc(C2=C(C=Nc3c(C)n(C)n(-c4ccccc4)c3=O)C(c3ccc(F)cc3)c3ccccc3O2)cc1 (stereo not given),0%,-4%,0,5%,23µM*,?
C=C1CCN([C@@H](Cc2ccccc2)C(=O)NCc2ccc(Cl)c(Cl)c2)S(=O)(=O)c2ccccc21,-14%,/,-17,0%,?,?
Nc1c2c(nc3ccn(-c4ccccc4)c(=O)c13)CCCCC2,16%,?,-58*,26%,-12%,?
CCN1CCN(c2ccc(NC(=O)c3ccc(Cl)c(N4CCCC4=O)c3)cc2)CC1,-1%,19%,2,18%,3%,-24%
CC(C)CN(CCNC(=O)CN1C(=O)CSc2ccc(S(=O)(=O)N3CCOCC3)cc21)CC(C)C,12%,0%,0,12%,18µM*!,21µM*!
Cc1ccc(NC(=O)Cn2c(=O)n(-c3ccc(C)cc3)c(=O)c3ccc(C(=O)NCc4ccccc4Cl)cc32)cc1,/,/,/,/,7.3µM*,13µM*
CCn1c(SCC(=O)Nc2cc(Cl)ccc2OC)nnc1C1CC1,7%,4%,2,11%,3%,4%
Cc1ccc(NC(=O)[C@@H]2CCCN2S(=O)(=O)c2ccc(Cl)cc2)cc1,-7%,-22%,4,24%,21µM*,?
O=C1C(c2ccccc2)=NCCN1C(c1ccc(F)cc1)c1nc2ccccc2[nH]1 (stereo not given),8%,/,11,-1%,?,-15%
